# Results from PubChem BioAssay AID463173 (ICCB-Longwood Screening Facility, Harvard Medical School, 2010).
# Among all 52,000 compounds or so, about 4,300 (8.3%) were called active. Rule as the data show it: active = survival mostly below about 52% (no sharp cut-off); inactive = mostly above about 56%. Many of the other results were omitted from the sample, so actives are more common in it than they were.
# System: DeltatarO mutant
# Assay: S. aureus survival, RN4220 and DeltatarO strains – OD600, teichoic acid synthesis inhibitors, primary screen (AID 463173)
# Settings: S. aureus RN4220 wild type/DeltatarO growth, OD600, 18 h, active compounds read low, screened at 18.75 µg/mL (by protocol)
row,SMILES,survival
1,O=C(CCCc1ccccc1)NC1CC(=O)N(c2cccc(F)c2)C1 (centres undefined),120% (inactive)
2,CC(C)CC(=O)N1c2nc(C(C)C)nn2C2(CCCCC2)[C@@H]2CCCC[C@@H]21,79% (inactive)
3,CCn1c(NC(C)=O)nc2ccccc21,85% (inactive)
4,O=C(CCNS(=O)(=O)c1ccc2c(c1)CCCC(=O)N2)NCc1ccc(Cl)cc1,96% (inactive)
5,CCOc1ccccc1NC(=O)COc1ccc(S(=O)(=O)NC2CCCCC2)cc1,48% (active)
6,Cc1ccc(-c2nc(C)c(CCNC(=O)C(=O)Nc3ccc(C)c(Cl)c3)s2)cc1,74% (inactive)
7,Cc1cc(C)n(-c2nc3ccccc3nc2Nc2cccc(C(F)(F)F)c2)n1,75% (inactive)
8,COc1cn(CC(=O)Nc2cccc(C)c2)c(CN2CCCCC2)cc1=O,85% (inactive)
9,CCOC(=O)c1cnc2c(C)c(Cl)ccc2c1NCCc1ccccc1,-3% (active)
10,O=C(CN1C(=O)COc2ccc(S(=O)(=O)N3CCOCC3)cc21)N1CCN(c2cccc(C(F)(F)F)c2)CC1,93% (inactive)
11,COc1ccccc1NC(=O)c1ncn(-c2ccccc2)n1,115% (inactive)
12,O=C1CCCCCN1Sc1ccccc1,48% (active)
13,COc1ccc(CCNc2nc3cc(OC)c(OC)cc3c3nc(-c4cccnc4)nn23)cc1OC,117% (inactive)
14,CCOC(=O)c1c(NC(=O)c2ccc(S(=O)(=O)N(C)C)cc2)sc2c1CCN(C)C2,75% (inactive)
15,CC(C)=CCC(C)(C)CNc1ccc(C)cc1,66% (inactive)
16,Cc1ccc2c(c1)c1c3n2CCN(C(=O)Cn2c(-c4ccccc4)noc2=O)C3CCC1 (centres undefined),90% (inactive)
17,CCOc1ccc(CCNC(=O)c2cc3c(=O)n(C)c4ccccc4c3s2)cc1OCC,56% (inactive)
18,CC(CCO)Nc1nc2c(c(=O)n(C)c(=O)n2C)n1Cc1ccc(Br)cc1 (centres undefined),140% (inactive)
19,CCc1cccc(Nc2c3c(nc4ncnn24)CCC3)c1,95% (inactive)
20,CCN1CCN(CCCNC(=O)c2ccc3c(c2)sc2nc(-c4ccc(OC)cc4)cn23)CC1,72% (inactive)
21,O=C1C(=O)N(C2CCN(C(=O)c3ccc(Cl)cc3)CC2)CCN1Cc1ccc(F)cc1,78% (inactive)
22,Cc1cc(C)cc(NS(=O)(=O)c2ccc3[nH]cc(C(=O)NC4CCCCC4)c(=O)c3c2)c1,17% (active)
23,OC1COCc2nc3ccccc3n2C1 (centres undefined),57% (active)
24,Cc1cc(C)cc(NS(=O)(=O)c2ccc3c(c2)NC(=O)C(C)S3)c1 (centres undefined),11% (active)
25,Cc1cc(N2CCC(C)CC2)nc2ccc(NC(=O)CCC(=O)N3CCN(c4cccc(C(F)(F)F)c4)CC3)cc12,31% (active)

row,SMILES,survival
1,CC1Cc2ccccc2N1S(=O)(=O)c1nnc(NC(=O)c2ccccc2Br)s1 (centres undefined),23% (active)
2,COc1cc(NC(=O)C2CCCN(S(=O)(=O)c3ccc4c(c3)CCCC(=O)N4)C2)cc(OC)c1 (centres undefined),94% (inactive)
3,COc1ccc(CCNC(=O)CSCc2nc(-c3cccc(C)c3)oc2C)cc1OC,66% (inactive)
4,Cc1ccc(C(c2sc3nc(-c4ccco4)nn3c2O)N2CCN(Cc3ccccc3)CC2)cc1 (centres undefined),112% (inactive)
5,COCCNc1oc(-c2ccccc2)nc1S(=O)(=O)c1ccc(Br)cc1,79% (inactive)
6,Cc1ccc2c(c1C)NC(C(=O)O)C1CC=CC21 (centres undefined),85% (inactive)
7,CC(C)Cn1c(=O)c2ccccc2n2c(CCC(=O)NC(C)c3ccccc3)nnc12 (centres undefined),87% (inactive)
8,CCOc1ccc(-c2cc(CCCC(=O)NCCc3cc(OC)c(OC)c(OC)c3)no2)cc1,43% (active)
9,Cc1ccc(NS(=O)(=O)c2ccc3c(c2)NC(=O)CCS3)c(Br)c1,-1% (active)
10,CCCNc1nc(Cl)nc(Cl)n1,62% (active)
11,O=C(Nc1cccc(-c2nc3ncccc3o2)c1)c1ccc(-c2cccc(Cl)c2Cl)o1,79% (inactive)
12,CCOc1ccccc1-c1noc(CCCC(=O)Nc2cccc(C(F)(F)F)c2)n1,61% (inactive)
13,CC(=O)c1ccc(NC(=O)Cn2c(=O)nc(-c3ccccc3)c3cc(Cl)ccc32)cc1,115% (inactive)
14,COc1ccc(-c2noc(C3CC(=O)N(c4ccccc4)C3)n2)c(OC)c1 (centres undefined),101% (inactive)
15,COc1cc(C)c(S(=O)(=O)N2CCCC(C)C2)cc1C (centres undefined),81% (inactive)
16,COc1cc(OC)c(OC)cc1CN1CCc2nc(N3CCN(c4ccccc4F)CC3)ncc2C1,72% (inactive)
17,O=S(=O)(c1ccc(Cl)cc1)c1nc(-c2ccccc2Br)oc1N1CCOCC1,59% (inactive)
18,COc1cccc(CNC(=O)C2CCN(c3nc4ccc(Cl)cc4[nH]3)CC2)c1,101% (inactive)
19,O=C(CSc1nnc2scc(-c3ccc(Cl)cc3)n12)Nc1cccc(C(F)(F)F)c1,58% (inactive)
20,Cc1cc(NC(=O)c2ccc(NC(=O)CCS(=O)(=O)c3cccs3)cc2)ccc1Br,35% (active)
21,CC(C)c1ccc(OC(=O)c2cc(-c3ccccc3)on2)cc1,109% (inactive)
22,CCn1c(=O)n(-c2ccc(F)cc2)c(=O)c2sc3ccccc3c21,88% (inactive)
23,CCN(CC)Cn1nc(-c2ccccc2Cl)oc1=S,77% (inactive)
24,CCCCNC(=O)CSc1nc2cc3c(cc2c(=O)n1CCCCCC(=O)NCc1ccc(OC)cc1)OCO3,79% (inactive)
25,CCn1c(SCC(=O)c2ccc(C)cc2)nnc1C1CC1,66% (inactive)

row,SMILES,survival
1,COc1cc(CNC(=O)c2ccc3c(c2)N(C)C(=O)C2CCCCN32)cc(OC)c1OC (centres undefined),69% (inactive)
2,O=C(NCc1ccc(F)cc1)c1cnc(N2CCOCC2)c2ccccc12,95% (inactive)
3,COc1ccc(/C=C/c2nc(C#N)c(N3CCCCC3)o2)cc1OC,76% (inactive)
4,Cc1ccc(Cl)cc1NC(=O)C(C)n1nnc2sc3c(c2c1=O)CCCC3 (centres undefined),69% (inactive)
5,Cn1c(=O)n(CCc2ccccc2)c(=O)c2c1nc1n2CCN1c1ccc(Cl)cc1,76% (inactive)
6,CCc1ccc(NC(=O)c2ccc(Cn3nc(N4CCN(c5ccccc5)CC4)ccc3=O)o2)cc1,83% (inactive)
7,CCc1ccc(S(=O)(=O)N2CCN(c3ccc(Cl)c(Cl)c3)CC2)cc1,118% (inactive)
8,COc1ccccc1NC(=O)c1cc(S(=O)(=O)N2CCN(c3ccccc3Cl)CC2)ccc1F,102% (inactive)
9,CCN(C(=O)c1cn(CC)c(=O)c2cc(OC)c(OC)cc12)c1ccc(C)c(C)c1,169% (inactive)
10,CCOC(=O)C1=C(SCC)c2cc3c(n2C1=O)CCCC3,83% (inactive)
11,CC(=O)Nc1ccc(NC(=O)c2cc(-c3cccs3)on2)cc1,78% (inactive)
12,Cc1ccccc1CN1C(=O)c2ccccc2Sc2ccc(C(=O)NCc3ccccc3)cc21,37% (active)
13,Cc1ccccc1C(=O)Oc1c(Sc2ccccc2)c(C)nn1C(C)(C)C,21% (active)
14,CN1CCN(C(=O)c2cnn(-c3ccc(F)cc3F)c2C2CCN(C(=O)OC(C)(C)C)CC2)CC1,80% (inactive)
15,CCOC(=O)c1c(NC(=O)CSc2cn(CCNC(=O)c3ccc(OCC)cc3)c3ccccc23)sc2c1CCC2,91% (inactive)
16,O=C(c1ccccc1/S(=N/S(=O)(=O)c1ccccc1)N1CCOCC1)N1CCOCC1 (centres undefined),75% (inactive)
17,COc1ccc(NC(=O)Cn2nnc(C(=O)Nc3ccc(F)c(Cl)c3)c2N)cc1OC,37% (active)
18,COc1ccc(-c2noc(CN(C(C)C)S(=O)(=O)c3ccc(Br)cc3)n2)cc1,44% (active)
19,Cc1nc(N2CCOCC2)c2c(C(=O)N(C)Cc3ccccc3)c(C)oc2n1,118% (inactive)
20,O=C(CN1CCN(c2ccccn2)CC1)N(c1ccccc1)c1ccc2ccccc2c1,59% (inactive)
21,CCOC(=O)c1ccccc1NC(=O)Cc1c(C(=O)O)c(C)cn1C,17% (active)
22,O=C(Nc1ccc(F)c(Cl)c1)c1ccc2c(Cl)c3c(nc2c1)CCCC3,118% (inactive)
23,COc1ccccc1CNc1ncnc2c1nc1n2CCCC1,80% (inactive)
24,O=C(CSc1ccccc1)N1CCc2c([nH]c3ccccc23)C1c1ccc(F)cc1 (centres undefined),76% (inactive)
25,Cc1ccc(OCCSc2nc3ccccc3n2CC(=O)N2CCOCC2)cc1C,53% (inactive)

row,SMILES,survival
1,COc1ccc2oc(-c3cccc(F)c3)cc(=O)c2c1,99% (inactive)
2,CCOC(=O)c1nc(Nc2ccc(C(=O)OCC(C)C)cc2)c2ccccc2n1,61% (inactive)
3,CC(SCc1ccccc1)C(=O)NCc1ccccn1 (centres undefined),77% (inactive)
4,CC(C)N(C(=O)Cn1cc(S(=O)(=O)Cc2ccc(C(F)(F)F)cc2)c2ccccc21)C(C)C,54% (inactive)
5,O=C(Cc1cccs1)NC1CC(=O)N(c2ccccc2)C1 (centres undefined),88% (inactive)
6,O=c1c2sc3ccccc3c2n(Cc2ccc(F)cc2)c(=O)n1Cc1ccccc1,137% (inactive)
7,CN(C)C(=O)CSc1ccc(-c2ccc(F)cc2)nn1,92% (inactive)
8,Cc1cc(-c2nc3ncccc3o2)ccc1NC(=O)c1ccc(Br)cc1,174% (inactive)
9,CC(=O)c1cccc(NC(=O)Cc2noc3ccccc23)c1,49% (inactive)
10,Cc1ccc(C(=O)c2cn(Cc3ccccc3F)c3cc4c(cc3c2=O)OCCO4)cc1,82% (inactive)
11,CCN1CCN(c2nnc(-n3cccc3C(=O)NCc3ccccc3OC)s2)CC1,46% (active)
12,COc1ccc(C)cc1NC(=O)c1nnn(Cc2cccc(Br)c2)c1N,87% (inactive)
13,CCOc1ccc(CCNC(=O)c2cc3c(s2)-c2c(C)cccc2OC3)cc1,98% (inactive)
14,Cc1ccc2nc(SCC(=O)Nc3ccc(C#N)cc3)[nH]c2c1,64% (active)
15,CCc1cccc2c(-c3ccccc3)nc(SCC(=O)Nc3ccccc3OC)nc12,109% (inactive)
16,COC(=O)c1ccc(N2C(=O)c3ccc(N)cc3C2=O)cc1,73% (inactive)
17,CCOC(=O)c1nnn(C(CC)C(=O)Nc2ccc(F)cc2)c1C(=O)OCC (centres undefined),119% (inactive)
18,Cc1nn(C(=O)c2ccccc2)c(C)c1S(=O)(=O)N1CCCCCC1,89% (inactive)
19,CCN(CCN(C)C)C(=O)Cn1ncc2c([nH]c3ccc(C)cc32)c1=O,88% (inactive)
20,CCc1cccc(C)c1NC(=O)Cn1ncc2c3ccccc3n(Cc3ccccc3)c2c1=O,86% (inactive)
21,CCCN1C(=O)c2[nH]nc(-c3ccccc3)c2C1c1cccc(O)c1 (centres undefined),54% (inactive)
22,CC(=O)N1CCCc2cc(S(=O)(=O)N3CCC(C(=O)Nc4cccc(Cl)c4C)CC3)ccc21,74% (inactive)
23,O=C(COc1ccccc1)Nc1sc2c(c1C(=O)Nc1ccccc1)CCCCC2,85% (inactive)
24,CCOc1ccccc1NS(=O)(=O)c1c(C(=O)OC)sc2cccc(F)c12,20% (active)
